Experimental data as given in PubChem BioAssay AID745 (Emory University Molecular Libraries Screening Center, 2007).
Among all 33,000 compounds or so, about 40 (0.1%) were called active. Cut-off read from the data, not from the text of the source: active = z-score below about -3; inactive = the rest. The entries come from a sample that favours actives as a whole.

assay: inhibitors of measles virus growth in cells, primary screen, measles RdRp inhibitor project, cell-based, single point, HTS (AID 745); conditions: infected Vero cells, GFP fluorescence, 64 h; stronger effect = lower value

z-score, inactive:
Cn1ncc([N+](=O)[O-])c1C#N -0.09
COc1ccc(C2C(C(=O)Nc3ccccc3F)=C(C)NC3=C2C(=O)CCC3)cc1OC (stereo not given) 0.03
O=S(=O)(c1ccccc1)N1CCN(C2CC3CCC2C3)CC1 (stereo not given) -0.28
CC(C)c1ccccc1NC(=O)c1ccccc1 0.08
C=CCn1c(SCCCC)nc2sc3c(c2c1=O)CCC3 1.46
COc1cccc(OC)c1C(=O)Oc1cccc2ccc(C)nc12 -0.39
Cc1ccc(C2NC(=O)c3c(sc4c3CCCC4)N2)c(O)c1 (stereo not given) -1.13
COc1ccc(NC(=O)Cn2c(=O)n(CCc3ccccc3)c(=O)c3c(C)c(C)sc32)cc1 2.83
O=C(N1CCCc2ccccc21)C12CC3CC(CC(C3)C1)C2 -0.74
O=C(CSc1nc2c(cnn2-c2ccc(F)cc2)c(=O)[nH]1)N1CCCCCC1 -0.88
COC(=O)c1c(NC(=O)Cn2cnc([N+](=O)[O-])n2)sc2c1CCCC2 -0.06
O=[N+]([O-])c1ccc(N2CCCCCC2)c(S(=O)(=O)N2CCOCC2)c1 -0.01
Cc1ccc2nc(N3CCC(C(=O)NC4CCCCC4)CC3)[nH]c2c1 3.44
CCCCSc1nnc2c(n1)OC(c1ccc3c(c1)OCO3)N(C(C)=O)c1ccccc1-2 (stereo not given) 0.17
COc1ccc(OC)c(C=Nc2oc(-c3ccccc3)c(-c3ccccc3)c2C#N)c1 -1
Cc1ccc(C(=O)CC2(O)C(=O)N(C(C)C)c3ccccc32)c(C)c1 (stereo not given) -0.29
O=P(Cc1cccc(CP(=O)(c2ccccc2)c2ccccc2)n1)(c1ccccc1)c1ccccc1 -1.8
Fc1ccccc1CSc1nc(NCC2CCCO2)c2ccccc2n1 (stereo not given) -1.9
COCCNC(=O)c1ccc(N2CC3CC(C2)c2cccc(=O)n2C3)c(NC(=O)c2cc3ccccc3oc2=O)c1 (stereo not given) 0.89
CCCC12CN3CC(C)(CN(C1)C3c1ccccc1Cl)C2=O (stereo not given) -0.48
COc1ccc2c(c1)c(C(=O)CNc1nc(C)c(C)s1)c(C)n2C -1
COc1ccc2nc(SCc3ccc(Cl)cc3)[nH]c2c1 0.1
CCCCc1ccc(C(=O)Nc2ccc3nc(N4CCN(C)CC4)cc(C)c3c2)cc1 -0.21
Cc1cc(Cl)ccc1OC1C(=O)N(c2cccc([N+](=O)[O-])c2)C1c1ccccc1Cl (stereo not given) -0.08
COC(=O)c1sc(=S)n(-c2ccc(OC)c(Cl)c2)c1N 0.31
CCN1CCN(c2cc(C)c3cc(NC(=O)CCC4CCCC4)ccc3n2)CC1 -0.38
CC(=O)c1cccc(NC(=O)c2ccccc2C(=O)O)c1 -0.2
CCC(=O)Nc1cccc(-c2nc3ncccc3o2)c1 0.77
CCOC(=O)C1CCN(c2nc(-c3cccc(C)c3)nc3ccccc23)CC1 -0.19
Cc1cccc(N2CCN(C(=O)c3ccc4nc5ccc(Cl)cc5c(=O)n4c3)CC2C)c1 (stereo not given) 0.3
Cc1nn(C)c(C)c1S(=O)(=O)Nc1ccc(C(C)C)cc1 -0.07
Cc1ccccc1NC(=O)CC1Sc2ccccc2NC1=O (stereo not given) -0.07
COc1cc(NS(=O)(=O)c2ccc(NC(=O)CN3C(=O)c4ccccc4C3=O)cc2)ncn1 -0.53
Cc1onc(-c2ccccc2)c1C(=O)N1CCN(c2ccc(OCc3ccccc3)cc2)CC1 -0.43
COc1cc(NC(=O)c2cc(-c3ccc(Cl)cc3)on2)c(OC)cc1Cl -0.12
Cc1ccc(Cl)cc1N1CCN(C(=O)CCCn2c(=S)[nH]c3cc4c(cc3c2=O)OCO4)CC1 1.87
CCCn1c2ccccc2c2n[nH]c(=S)nc21 -0.86
CCC(=O)N1CCc2cc(Br)cc(S(=O)(=O)N3CCCC(C(=O)N4CCN(c5cccc(C(F)(F)F)c5)CC4)C3)c21 (stereo not given) -0.33
CCOC(=O)c1c(C)nc2c(C#N)c(C)n(-c3ccccc3)c2c1-c1ccc(Br)cc1 3.74
Cc1ccc(NCc2ccccc2CO)cc1 -0.53
COc1cccc(NC(=O)Cn2cc(C(=O)C(F)(F)F)c3ccccc32)c1 -0.44
COCCOC(=O)C1=C(C)NC(=O)NC1c1ccc(Br)s1 (stereo not given) -0.55
COC(=O)c1ccccc1Oc1c(F)c(F)nc(NCCO)c1F -0.51
CCOc1ccccc1N(C)C(=O)C1c2cc(OC)c(OC)cc2C(=O)N(C)C1c1cccnc1 (stereo not given) 1.17
O=C(Nc1c2c(nn1-c1ccc(F)cc1)CS(=O)(=O)C2)c1ccccc1Cl -1.44
CC1(C)CC(=O)C2=C(C1)OC1=C(C(=O)CC(C)(C)C1)C2c1ccccc1C(=O)O 0.12
CCn1c(SCC(=O)Nc2ccc(F)cc2)nc2c(c1=O)SC(C)C2 (stereo not given) -0.54
COc1cccc(C(=O)Nc2ccc3nc(N4CCCCC4)cc(C)c3c2)c1 -0.1
N=C1N=C(N)C(Cc2ccccc2)S1 (stereo not given) -0.59
CCOc1ccccc1NC(=O)c1sc2ncnc(N3CCCCC3C)c2c1C (stereo not given) 1.12
Cc1c(C(=O)Nc2cccc(Cl)c2)oc2ccc(S(=O)(=O)N3CCOCC3)cc12 -0.46
O=C(O)c1ccc2c(c1)C(=O)N(c1cccc(Oc3ccc4c(c3)C(=O)N(c3ccccc3)C4=O)c1)C2=O -2.01
CSCCC1(C(=O)O)NC(c2cc(I)ccc2O)C2C(=O)N(Cc3ccccc3)C(=O)C21 (stereo not given) -0.74
CN(Cc1ccccc1)C(=O)Cn1ncc2c(=O)oc3ccccc3c21 1.21
O=C(NCc1ccccc1)c1ccc2c(=O)n(-c3ccccc3)c(=S)[nH]c2c1 0.39
COc1ccc(-n2cnc3cc(C(=O)NC4CCCC4)ccc32)cc1 -0.86
O=C1C2C3C=CC(C3)C2C(=O)N1c1ccc(Nc2ccc3c(c2)CCC3)c([N+](=O)[O-])c1 (stereo not given) -1.35
CN(C)c1ccc(C(O)(c2ccccc2)c2ccccc2)cc1 -0.51
CC1CC(C)(C)NC(=S)N1CCC(=O)Nc1ccc(OC(F)(F)F)cc1 (stereo not given) -0.78
CCCc1n(CC(O)COc2cccc(Cl)c2)c2ccccc2[n+]1C (stereo not given) 0.55
COc1ccc(NC(=O)CN(c2cc(C(F)(F)F)ccc2Cl)S(=O)(=O)c2ccccc2)cc1 -0.33
O=C(Cc1c(C(=O)O)[nH]c2ccc(Cl)cc12)NCc1ccc2c(c1)OCO2 1.5
CCOc1ccc(-c2cc(C(=O)N3CCN(Cc4ccc5c(c4)OCO5)CC3)c3ccccc3n2)cc1 0.33
COc1ccc(OC)c(C2Nc3cccc4cccc(c34)N2)c1 -0.45
Cc1ccc(Sc2c(C)nn(C(C)(C)C)c2OC(=O)C2CCCC2)cc1 -0.01
O=C(Nc1ccccc1-c1nc2ccccc2s1)c1ccc(S(=O)(=O)N2CCCCCC2)cc1 0.69
O=C(CN1CCN(Cc2cccc(Cl)c2)C1=O)NC1CCCCCCC1 0.45
Cn1c(=O)c(Cl)c(O)c2ccccc21 0.2
O=C1CCCN1CCCn1c(=S)[nH]c2ccccc2c1=O -0.96
COc1ccccc1-c1nc2nc(C)cc(=O)n2[nH]1 -0.19
CCOC(=O)c1sc(NC(=O)COc2ccc(C(C)C)c(C)c2)nc1C -0.5
CCCCNC(=O)c1ccc[nH]c1=S 0.16
O=C1NC(c2ccccc2)Oc2ccccc21 (stereo not given) -0.5
CCC(NS(=O)(=O)c1ccc(Oc2ccc([N+](=O)[O-])cc2)cc1)C12CC3CC(CC(C3)C1)C2 (stereo not given) -1.36
O=C1NCCCCC1Nc1ccc(N2C(=O)CCCC2=O)cc1[N+](=O)[O-] (stereo not given) -1.9
Cc1cccc(NC(=O)c2c(NC(=O)c3ccncc3)sc3c2CCC(C(C)(C)C)C3)c1 (stereo not given) -0.43
Cc1ccc2nsnc2c1S(=O)(=O)Nc1ccc(Br)cc1 -1.76
COc1ccc(C2Nc3ccccc3C(=O)N2c2ccc(Cl)cc2)cc1COc1ccccn1 (stereo not given) 0.19
O=C(CCCn1c(=O)[nH]c2cc(Cl)ccc2c1=O)NCCc1c[nH]c2ccccc12 -0.02
O=C(CN1C(=O)c2cccc3cccc1c23)N1CCCCCC1 0.09
O=C(COC(=O)c1ccc(N2C(=O)c3ccccc3C2=O)cc1)c1ccc(Cl)cc1 -1.36
CCCCCCn1c(SCC(=O)c2ccccc2)nc2c1c(=O)[nH]c(=O)n2C -0.58
COc1ccc(OC)c2[nH]c(=O)c(CCNC(=O)c3ccccc3I)cc12 -0.19
Cc1cc(C)cc(NC(=O)c2cnn3c(C(F)(F)F)cc(-c4ccco4)nc23)c1 0.42
C=CCOC(=O)C1=C(C)N=C2SCCC(=O)N2C1c1ccc(Br)cc1 (stereo not given) -1.08
O=C(Nc1ncnc2sc3c(c12)CCCC3)c1ccccc1 0.41
CC1=C(C(=O)N2CCOCC2)C(c2cccc(Cl)c2)C2=C(CCCC2=O)N1 (stereo not given) 0.7
COc1cc(CNc2ccc3[nH]c(=O)[nH]c3c2)ccc1OCc1cccs1 -1.62
CC(=O)N1CCc2cc(S(=O)(=O)CCC(=O)Nc3ccc(C(F)(F)F)cc3)ccc21 -0.69
Cc1ccc(CNC(=O)CCNC(=O)Cn2ccc3ccccc3c2=O)cc1 -0.31
